An excerpt weighted towards active compounds, which were near 2.3% of everything screened.
Nrf2 block = Nrf2 pathway inhibition. A549 ARE-Fluc reporter, luciferase luminescence, 18-24 h. Potency, µM (top dose mostly 46 µM), for inactives: at the highest dose activity change, negative = inhibition, actives largely listed as inhibitors. 360,000 compounds, 2.1% hits; further: potency means the concentration at half of the fitted maximal effect; on the % scale 0 is the no-effect control and ±100 the full control effect; nearly all actives have a fitted effect of over 60% in size
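In this cell-based qHTS, ARE-driven firefly luciferase in A549 cells reports Nrf2 activity; the luminescent signal after BugLite lysis is the measured value, with a prior CellTiter-Fluor read for cell health.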
A549 viability = counter-screen for Nrf2 inhibitors: cytotoxicity in A549 cells; A549 ARE-Fluc cells, CellTiter-Fluor viability, 18-24 h; Potency, µM (series often up to 46 µM), inactives show at the top dose activity change, negative = cytotoxicity, usual class: inhibitors; 390,000 compounds, 0.16% hits; AID 504648; further: potency means the concentration at half of the fitted maximal effect; on the % scale 0 is the no-effect control and ±100 the full control effect
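A549 ARE_Fluc cells in 5% FBS OPTI-MEM were exposed to compounds in concentration-response for 18-24 h at 37 deg C. Viability was read by CellTiter-Fluor fluorescence (Ex 405/Em 525) after 30 min, before the luciferase read.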
Nrf2 activator = activators of Nrf2 (ARE) signaling | AREc32 ARE-luciferase reporter (MCF7-derived line), luminescence, 24 h | Potency, µM (top dose mostly 46.1 µM), without a hit: at the highest dose activation, usual class: activators | 410,000 compounds, 0.31% hits | AID 624171; further: potency means the concentration at half of the fitted maximal effect; % of control where 0% means no effect; nearly all actives have a fitted effect of over 65% in size
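Cells of the AREc32 ARE-luciferase line are plated in OPTI-MEM containing 5% FBS and left overnight at 37 deg C. Compounds are pinned in, incubation continues 24 hr, and firefly luciferase signal is then measured.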
IL-2 act = IL-2 activation. IL-2 activation reporter assay, cell-based qHTS; stimulated with anti-CD3/CD4/CD28 beads; in transgenic mouse T cells. activation, % (series mostly up to about 46 µM). 360,000 compounds, 0.065% hits. AID 652025; in the data active means activation above about 50%; inconclusive means mostly about 30% to 49%; further: 0% is about no effect
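Quantitative HTS in unstimulated transgenic mouse T cells, with memory T cells as non-tolerant control and PMA/ionomycin as tolerance-bypass control. Compound pretreatment lasted 60 minutes before 18 h bead stimulation; EGFP/DsRed fluorescence read.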
* hit, by the source's call; ? = inconclusive; . = not tested or not shown; ! = not active in a repeat; [ ] = remark or other dose. Unless noted, the call rests on the fitted dose curve; in most records, active means well fitted curve in the direction sought with a large enough effect; inconclusive means small, poorly fitted or top-dose-only effect, or another doubt; inactive means no such curve, though single readings can be large; an effect the other way counts as inactive or inconclusive.

SMILES | Nrf2 block | A549 viability | Nrf2 activator | IL-2 act
CC(=O)Nc1ccc(NS(=O)(=O)c2ccc3c(c2)CC(C)N3C(=O)C2CCC2)cc1 (configuration not stated) | 18.7% | -2.2% | 0.7% | .
Cc1nnc(Sc2c(-c3ccccc3)c3ccc(Cl)cc3[nH]c2=O)s1 | 18.4µM* | -12.6% | -0.8% | -1.5
O=C(/C=C/c1ccc([N+](=O)[O-])s1)N1CCCC1 | 20.6µM* | -22.9% | ? | -0.1
C/C(=N\NC(=O)c1cc(Br)ccc1O)c1ccccn1 | 3.0% | -15.7% | 0.3% | -3.5
Cc1ccc(OCCn2c(NC(=O)c3ccco3)nc3ccccc32)cc1 | -25.4% | -12.4% | 3.9% | 0.1
O=C(Nc1ccc(Br)cc1)c1ccc(F)c(S(=O)(=O)NCc2cccs2)c1 | 11.6µM* | -3.2% | 4.3% | -3.9
Cc1cc(C)c(S(=O)(=O)NCCc2cc3ccc(C)cc3[nH]c2=O)c(C)c1 | -4.7% | -3.4% | 0.4% | .
CCCCCOc1ccc(NC(=O)C(=O)NCCCn2ccnc2)cc1 | 9.2µM* | -0.5% | -0.1% | -0.8
c1ccc(N2CCN(c3c4c(nc5ncnn35)CCC4)CC2)cc1 | 11.6µM* | -13.6% | 0.0% | -2.1
CCOC(=O)/C(C#N)=N/Nc1c(C)n(C)n(-c2ccccc2)c1=O | ? | -29.2% | 0.5% | 0.4
Oc1ccc(CCc2ccccc2F)c2cccnc12 | ? | -1.5% | . | .
CN1CC(c2ccccc2)C2(SC(=S)N(Cc3ccco3)C2=O)C12C(=O)Nc1ccccc12 (configuration not stated) | 11.6µM* | ? | 2.9% | -2.8
O=C(CCCN1C(=O)/C(=C/c2ccccc2Cl)SC1=S)Nc1cccnc1 | ? | ? | -1.3% | -4.8
Cc1ccc2nc(Nc3ccc(Br)cc3)nc(-c3ccccc3)c2c1 | -0.3% | 9.3% | 0.2% | .
Cc1cccc(C)c1-n1c(SCC(=O)N2CC(=O)Nc3ccccc32)nc2ccccc2c1=O | 23.1µM* | -16.4% | -0.6%[9.22 µM] | 0.5
CCOc1ccc(NC(=O)CNS(=O)(=O)c2ccc(Br)s2)cc1 | -16.2% | 4.3% | -0.9% | .
Cc1ccc(-c2nnc(SCC(=O)NCc3ccccc3)o2)cc1 | ? | -0.4% | 0.6% | .
Cc1c(P(=S)(c2ccccc2)c2ccccc2)c2ccccc2n1CCc1ccccc1 | 3.0% | -0.2% | . | .
O=C(NC(Nc1nc2ccc([N+](=O)[O-])cc2s1)(C(F)(F)F)C(F)(F)F)c1ccccc1Cl | 1.84µM* | 5.8µM* | -0.4% | -1.0
O=C(Nc1nc(-c2ccc3c(c2)OCCO3)cs1)C1CC(=O)N(c2ccc3c(c2)OCCO3)C1 (configuration not stated) | ? | 0.0% | . | .
COc1ccccc1-c1cc(C(F)(F)F)nc(S(=O)(=O)CCCC(=O)Nc2cccnc2Cl)n1 | 20.6µM* | ? | -3.0% | -4.7
CCOc1cccc(C2C=C(c3ccc4c(c3)OCO4)NC(c3ccc(Br)cc3)N2)c1O (configuration not stated) | 5.6% | -0.3% | . | .
Cc1sc(-n2c(C)cc(/C=N/n3cnnc3)c2C)c(C#N)c1C | 14.6µM* | -15.5% | 2.7% | -2.9
O=C(Cn1cc(SCc2ccc(C(F)(F)F)cc2)c2ccccc21)N1CCCC1 | ? | -2.4% | 3.5% | .
CCn1c(SCC(=O)c2c[nH]c3ccccc23)nnc1-c1cccs1 | -16.0% | -10.2% | 11.2µM* | 1.0
SMILES | Nrf2 block | A549 viability | Nrf2 activator | IL-2 act
CCCC1C2CN(C(C)C)CC=C2C(C#N)=C(N)C1(C#N)C#N (configuration not stated) | 6.51µM* | ? | 0.8% | 2.3
CCc1cc2c(=O)c(-c3nc(C)cs3)coc2cc1OC(C)C(=O)NCCO (configuration not stated) | 13µM* | -0.6% | 0.1% | 0.4
O=C(Nc1cccc(S(=O)(=O)N2CCCC2)c1)c1cc(-c2ccccn2)nc2ccccc12 | 9.2µM* | -0.6% | -0.1% | -1.3
O=C(CN1C(=O)CSc2ccc(S(=O)(=O)N3CCCC3)cc21)NCc1ccc(F)cc1Cl | . | -0.2% | 0.9% | .
Cc1ccc(-n2nc3c(=O)n(C(C)C(=O)NCc4ccc(Cl)cc4)nc(C)c3c2C)cc1 (configuration not stated) | 10.3µM* | -19.4% | 2.2% | -4.0
CCc1nn2c(-c3ccccc3OC)ccnc2c1-c1ccc(F)cc1 | ? | 5.1% | 6.9% | .
Cc1ccccc1CSc1nnc2[nH]c(=O)cc(-c3ccccc3)n12 | . | -3.3% | -1.2% | .
Cc1nnc(SCC(=O)Nc2cccc(S(N)(=O)=O)c2)n1-c1ccccc1 | 1.6% | -0.1% | -0.7% | 0.3
CN(C)S(=O)(=O)Oc1ccc(C(=O)Nc2cccc(C(F)(F)F)c2)cc1 | 23.1µM* | ? | -0.4% | -0.6
C/C(=N\NC(=O)C(c1ccccc1)c1ccccc1)c1ccccn1 | 11.6µM* | ? | 18.6% | 0.4
Cc1cc(-c2ccc(C)c(S(=O)(=O)N3CCN(c4ccc(F)cc4)CC3)c2)on1 | 8.2µM* | -5.9% | -0.3% | -2.6
Cc1ccc(NS(=O)(=O)c2ccc3c(c2)C(=O)c2ccccc2C3=O)c(C)c1 | -14.1% | 2.5% | 0.2% | -1.9
O=C(NCCO)c1cccc(Nc2nc(-c3ccccc3)c3cc(Cl)ccc3n2)c1 | 14.6µM* | -27.4% | 2.4% | 1.5
O=C1Cc2cc(S(=O)(=O)N3CCN(c4cccc(C(F)(F)F)c4)CC3)ccc2N1 | 5.8%[92.2 µM] | 13.0%[92.2 µM] | . | .
CC(C)CNC(=S)N1CCN(c2nc(-c3ccc(Cl)cc3)cs2)CC1 | 18.4µM* | -1.8% | 2.8% | -1.7
CC(C)c1ccc(OCc2cc(=O)n3c(-c4ccccc4)csc3n2)cc1 | 1.4% | -0.1% | 0.0% | .
Cc1cccc2sc(NNC(=O)c3cc(-c4cccs4)nc4ccccc34)nc12 | 23.1µM* | ? | -0.8% | 0.2
CCn1c(SCC(=O)Nc2cccc(OC)c2)nnc1-c1ccc(Cl)cc1 | 25.9µM* | -12.0% | 0.4% | -1.6
Cc1ccc(C(c2nnnn2C2CCCCC2)N(C)C2CCCCC2)cc1 (configuration not stated) | 25.9µM* | 0.7% | 0.1% | 0.3
Cc1cccc(-c2c3c(=O)n(C)c(=O)n(C)c3cn2-c2cc(N)c(Cl)cc2Cl)c1 | ? | -15.2% | 0.4% | .
COc1cccc2cc(C(=O)N3CC(C)OC(C)C3)c(=O)oc12 (configuration not stated) | 1.8% | 15.5% | 0.2% | 0.7
CCC(C)c1ccc(OCC(=O)Nc2cccc3ccc(C)nc23)cc1 (configuration not stated) | -14.4% | 5.1% | -0.7% | .
CCCn1c(NC(=O)c2cccc(C)c2C)nc2ccccc21 | ? | -17.2% | 2.7% | -2.0
N#CC1=C(N)Oc2c(oc(CO)cc2=O)C1c1ccsc1 (configuration not stated) | 9.5% | 16.1% | -0.4% | -0.6
NNC(=O)c1sccc1OCc1cccc(C(F)(F)F)c1 | -9.0% | -1.6% | 2.4% | 0.3
CCc1cccc(C)c1NC(=O)c1cnn(-c2ccc(OC)cc2)c1C1CCN(C(=O)OC(C)(C)C)CC1 | 23.1µM* | -15.1% | -0.9% | .
Clc1ccc(N2CCN(c3ccnc(Cl)n3)CC2)cc1 | 16.4µM* | -6.9% | 0.3% | -6.8
O=C1S/C(=C\C=C\c2ccco2)C(=O)N1c1ccccc1 | 0.6% | -11.5% | 8.91µM* | -1.9
Cc1c(C)n(Cc2ccccc2)c2ncnc(NN)c12 | 25.9µM* | -16.7% | -0.3% | -3.6
